Experimental data as given in the supplement of paper PMC10941209.

Test system: HFF
Assay: cell viability relative to DMSO control; higher = less cytotoxic
Settings: 1 µM; 72 h
Description: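 Single-dose cytotoxicity screen of the MMV Pandemic Response Box at 1 uM on human foreskin fibroblasts (HFF), 72 h at 37 C. Viability measured by MTT (OD 550 nm) and normalised to the DMSO control (% survival).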

| Compound | cell viability |
| --- | --- |
| CNc1nc(=O)[nH]cc1F | 68.4% |
| Nc1cc(N)c2nc(-c3ccccc3)c(Nc3ccc(F)cc3)nc2c1 | 80.1% |
| CC(=O)N[C@H](C)C(=O)N[C@H](Cc1ccccc1)C(=O)O | 61.1% |
| CCN(CC)S(=O)(=O)c1ccc(Cl)c(C(=O)Nc2sc3c(c2C#N)CCCC3)c1 | 60.2% |
| COc1ccc(C(C)(C)C)cc1NC(=O)C(=O)c1ccc(OCCN2CCOCC2)c2ccccc12 | 69.1% |
| O=c1cc(Nc2ccc3ccccc3c2)[nH]c(=O)[nH]1 | 65.6% |
| CC(C)/N=c1\cc2n(-c3ccc(Cl)cc3)c3ccccc3nc-2cc1Nc1ccc(Cl)cc1 | 72.6% |
| O=C(N[C@H](CCS)C(=O)N[C@H](Cc1ccccc1)C(=O)O)c1cc2ccccc2[nH]1 | 67.6% |
| CC(C)(C)c1cc(CCC(=O)N2CCC2)cc(C(C)(C)C)c1O | 72.6% |
| CC1=C(/C=C/C(C)=C/C=C/C(C)=C/C(=O)Nc2ccc(O)cc2)C(C)(C)CCC1 | 70.8% |
| COc1cc2c(O)c3c(c(-c4ccc5c(c4)OCO5)c2cc1OC)C(=O)OC3 | 66.8% |
| CC(C)Cn1c(=O)n(C)c(=O)c2c(-c3cncn3C)n(Cc3cccc4ccccc34)nc21 | 63.1% |
| O=C(O)CCNC(=O)c1ccccc1 | 66.9% |
| CSC[C@H]1CN(Cc2c[nH]c3c(N)ncnc23)C[C@@H]1O | 61.5% |
| Nc1ccc2oc(=O)ccc2c1I | 69.6% |
| COc1ccc2sc3c(c2c1)NC(C)CNC3=O (configuration not stated) | 82.1% |
| Cc1cccc(C)c1C(=O)Nc1nc(-c2ccccn2)cc2ccccc12 | 74.7% |
| CN(C(=O)C1(c2ccc(Cl)cc2)CCC1)c1ccccc1 | 63.2% |
| NC[C@H]1OB(O)c2c(OCCCO)cccc21 | 69.9% |
| O=C(/C=C/n1cnc(-c2cc(C(F)(F)F)cc(C(F)(F)F)c2)n1)NNc1cnccn1 | 59.7% |
| CC[N+]1(C/C2=C/CCCCCC2)CCC(NC(=O)C2c3cc(Cl)ccc3Oc3ccc(Cl)cc32)CC1 (configuration not stated) | 65.6% |
| Nc1nc(O)c2ncn([C@@H]3O[C@H](CO)[C@@H](O)[C@H]3F)c2n1 | 68.9% |
